# Data taken from PubChem BioAssay (NCATS).
# Results filed as inconclusive are left out. Where a call stands in place of a potency, no number is given. Activity calls are given as the source filed them. Unless noted, the call rests on the fitted dose curve; in most records, active means well fitted curve in the direction sought with a large enough effect; inconclusive means small, poorly fitted or top-dose-only effect, or another doubt; inactive means no such curve, though single readings can be large; an effect the other way counts as inactive or inconclusive.
# Columns and labels:
# [1] = target: Methanococcus maripaludis chaperonin (MmCpn) (UniProt Q6LX38); experiment: High-Throughput Screening for Modulators of Cytosolic Chaperonin Activity: MmCpn Primary Screen (AID 488978);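 further: 50 nM MmCpn enzyme hydrolysing 30 µM ATP at 37 °C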
# Chain of Methanococcus maripaludis chaperonin (MmCpn) (Q6LX38 1-543): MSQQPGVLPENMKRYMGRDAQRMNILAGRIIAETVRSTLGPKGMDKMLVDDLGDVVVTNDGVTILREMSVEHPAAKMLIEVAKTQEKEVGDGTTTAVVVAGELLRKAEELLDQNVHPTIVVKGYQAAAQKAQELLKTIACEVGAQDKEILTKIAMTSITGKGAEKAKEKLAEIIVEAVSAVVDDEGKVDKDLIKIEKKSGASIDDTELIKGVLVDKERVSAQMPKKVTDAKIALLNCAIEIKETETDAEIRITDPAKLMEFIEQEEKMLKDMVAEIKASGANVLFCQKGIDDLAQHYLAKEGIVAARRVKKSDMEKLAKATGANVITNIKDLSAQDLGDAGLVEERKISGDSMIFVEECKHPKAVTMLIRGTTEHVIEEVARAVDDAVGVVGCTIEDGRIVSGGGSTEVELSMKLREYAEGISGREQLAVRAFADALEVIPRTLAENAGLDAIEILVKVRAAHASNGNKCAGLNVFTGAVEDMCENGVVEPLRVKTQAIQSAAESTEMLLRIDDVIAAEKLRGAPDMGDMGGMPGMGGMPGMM
# In short: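 Steps: chaperonin 50 nM final; add compound, 5 min RT; start with ATP, 30 uM final; hold 10 min at 37C; add ADP Transcreener HTRF reagent, 5 min; read ex 320, em 590 and 665 nm.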
# [2] = target: D(1A) dopamine receptor (Homo sapiens) (UniProt P21728); experiment: HTS Assay for Allosteric Agonists of the Human D1 Dopamine Receptor: Primary Screen for Agonists (AID 488981)
# Chain of D(1A) dopamine receptor (Homo sapiens) (P21728 whole entry, looked up): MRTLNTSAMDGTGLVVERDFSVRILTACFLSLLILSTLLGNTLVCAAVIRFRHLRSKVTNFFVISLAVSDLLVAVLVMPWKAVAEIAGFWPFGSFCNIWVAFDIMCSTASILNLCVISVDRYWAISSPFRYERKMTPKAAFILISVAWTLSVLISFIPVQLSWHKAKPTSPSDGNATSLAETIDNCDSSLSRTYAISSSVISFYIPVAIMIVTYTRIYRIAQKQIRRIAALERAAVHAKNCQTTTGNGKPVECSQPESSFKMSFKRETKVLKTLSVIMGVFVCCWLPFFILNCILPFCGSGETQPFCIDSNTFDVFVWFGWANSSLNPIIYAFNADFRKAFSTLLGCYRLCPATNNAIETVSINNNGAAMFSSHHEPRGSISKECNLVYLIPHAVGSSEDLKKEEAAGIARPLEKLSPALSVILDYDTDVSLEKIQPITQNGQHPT
# In short: (§1)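 Calcium flux in an inducible, force-coupled HEK293 Trex D1 line (overnight at 30 C): agonist mode is the 180 s kinetic read after compound; potentiator mode is the following 180 s read after dopamine at EC20.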
# [3] = target: D(1A) dopamine receptor (Homo sapiens) (UniProt P21728); experiment: HTS Assay for Allosteric Agonists of the Human D1 Dopamine Receptor: Primary Screen for Potentiators (AID 488982)
# In short: as §1
# [4] = target: D(1A) dopamine receptor (Homo sapiens) (UniProt P21728); experiment: HTS Assay for Allosteric Agonists of the Human D1 Dopamine Receptor: Primary Screen for Antagonists (AID 488983);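 further: calcium flux response to an EC80 dopamine challenge measured with no-wash dye; nearly all actives have a fitted effect of over 65% in size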
# In short: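 In this primary screen, compounds are applied to calcium-dye-loaded HEK293 T-REx cells with force-coupled D1 expression induced overnight at 30 C. An EC80 of dopamine follows the 180 s compound phase, and calcium is monitored for a further 180 s.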
# [5] = Validation screen for small molecules that induce genotoxicity in human embryonic kidney (HEK293T) cells expressing luciferase-tagged ELG1 (AID 493106); details: luminescence; further: potency means the concentration at half of the fitted maximal effect
# In short: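 In this validation screen, increased ELG1-luciferase signal flags compounds causing genetic stress. HEK293T reporter cells are treated 16 hr (37 °C, 5% CO2), developed with ONE-Glo for 30 min at room temperature, and imaged on a CCD-based reader.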
# [6] = Nrf2 qHTS screen for inhibitors: Validation (AID 493153; active means well fitted inhibition curve with a large enough effect in the main read-out, with a control signal flat, not every such curve was filed as active); details: viability change: measured here: cytotoxicity max response
# In short: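 In this counterscreened reporter format, each well gives two signals: CellTiter-Fluor fluorescence for cytotoxicity and ARE-luciferase luminescence for Nrf2 function. A549 ARE_Fluc cells in 5% FBS OPTI-MEM were exposed to compound titrations for 18-24 h.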
# [7] = target: Peptidyl-prolyl cis-trans isomerase NIMA-interacting 1 (Homo sapiens) (UniProt Q13526); experiment: qHTS Validation Assay to Find Inhibitors of Pin1 (AID 504536; active means well fitted inhibition curve with a large enough effect in the polarisation, with a control signal flat, not every such curve was filed as active; the % refers to the polarisation)
# Chain of Peptidyl-prolyl cis-trans isomerase NIMA-interacting 1 (Homo sapiens) (Q13526 whole entry, looked up): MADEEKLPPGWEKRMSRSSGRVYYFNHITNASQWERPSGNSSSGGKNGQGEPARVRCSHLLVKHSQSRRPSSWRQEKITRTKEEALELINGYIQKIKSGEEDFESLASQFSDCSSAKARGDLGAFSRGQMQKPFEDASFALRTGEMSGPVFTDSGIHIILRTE
# In short: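 Fluorescence polarization competition: compounds (titration) displace HiFluor-488-labeled Pin1-1b peptide from Pin1 (0.3 uM final) in pH 7.5 HEPES buffer with DTT, 10 min at room temperature; %Activity normalized to no-enzyme wells, curves fitted.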
# [8] = target: Phosphoglycerate kinase, glycosomal (Trypanosoma brucei brucei) (UniProt P07378); experiment: qHTS Validation Assay to Find Inhibitors of Phosphoglycerate Kinase (AID 504547)
# Chain of Phosphoglycerate kinase, glycosomal (Trypanosoma brucei brucei) (P07378 whole entry, looked up): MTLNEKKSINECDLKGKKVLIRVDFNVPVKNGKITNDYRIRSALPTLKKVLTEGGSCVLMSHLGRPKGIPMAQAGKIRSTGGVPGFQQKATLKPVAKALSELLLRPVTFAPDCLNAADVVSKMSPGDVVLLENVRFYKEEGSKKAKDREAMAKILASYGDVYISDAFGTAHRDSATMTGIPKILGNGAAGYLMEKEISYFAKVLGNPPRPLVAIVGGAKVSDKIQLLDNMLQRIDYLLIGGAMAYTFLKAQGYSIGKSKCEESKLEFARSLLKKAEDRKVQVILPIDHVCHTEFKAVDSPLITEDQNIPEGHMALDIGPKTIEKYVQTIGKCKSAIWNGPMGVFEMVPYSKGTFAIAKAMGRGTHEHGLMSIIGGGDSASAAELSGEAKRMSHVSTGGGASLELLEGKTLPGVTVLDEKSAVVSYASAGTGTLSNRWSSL
# In short: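 Luminescence end-point (Kinase-Glo Plus, 10 min) after a 60 min room-temperature coupled reaction. GAPDH at 100nM final supplies 1,3-BPG to PGK. Buffer: 100mM TEA pH 7.6, 5mM MgCl2, 0.01% Tween-20. Wells lacking PGK served as controls.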
# [9] = target: phosphoglycerate mutase (Leishmania major) (UniProt Q4Q090); experiment: qHTS Validation Assay to Find Inhibitors of Phosphoglycerate Mutase (AID 504548);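 further: end-point luminescence from Kinase-GloPlus after the PGAM reaction; series mostly up to about 58 µM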
# Chain of phosphoglycerate mutase (Leishmania major) (Q4Q090 1-553): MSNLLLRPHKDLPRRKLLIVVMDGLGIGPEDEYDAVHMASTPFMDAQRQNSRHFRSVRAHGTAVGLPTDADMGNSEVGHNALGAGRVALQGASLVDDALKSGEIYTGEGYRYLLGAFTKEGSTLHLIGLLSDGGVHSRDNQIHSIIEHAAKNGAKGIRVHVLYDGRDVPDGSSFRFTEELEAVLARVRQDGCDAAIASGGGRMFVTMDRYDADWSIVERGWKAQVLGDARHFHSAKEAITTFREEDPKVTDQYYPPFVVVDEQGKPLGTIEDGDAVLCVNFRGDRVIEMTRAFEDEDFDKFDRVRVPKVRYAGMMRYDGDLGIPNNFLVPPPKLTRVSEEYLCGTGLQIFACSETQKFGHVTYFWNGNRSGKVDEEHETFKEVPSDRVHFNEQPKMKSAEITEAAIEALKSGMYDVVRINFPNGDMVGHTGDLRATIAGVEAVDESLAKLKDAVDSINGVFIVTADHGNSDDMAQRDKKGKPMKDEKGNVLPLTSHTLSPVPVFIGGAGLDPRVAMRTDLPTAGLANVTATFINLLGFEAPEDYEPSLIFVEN
# In short: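 L. major PGAM (1.25nM final) was added to substrate buffer and pinned compound, incubated 45 minutes at room temperature, then Kinase-GloPlus added; luminescence read after 10 minutes. Buffer: 100 mM TEA pH 7.6, 5 mM MgCl2, 0.01% Tween-20.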
# [10] = target: Tyrosyl-DNA phosphodiesterase 1 (Homo sapiens) (UniProt Q9NUW8); experiment: Confirmation Assay for Inhibitors of Tyrosyl-DNA Phosphodiesterase (TDP1) (AID 489007); details: recombinant human TDP1 enzymatic activity, dose-response; further: potency means the concentration at half of the fitted maximal effect; nearly all actives have a fitted effect of over 40% in size
# Chain of Tyrosyl-DNA phosphodiesterase 1 (Homo sapiens) (Q9NUW8 whole entry, looked up): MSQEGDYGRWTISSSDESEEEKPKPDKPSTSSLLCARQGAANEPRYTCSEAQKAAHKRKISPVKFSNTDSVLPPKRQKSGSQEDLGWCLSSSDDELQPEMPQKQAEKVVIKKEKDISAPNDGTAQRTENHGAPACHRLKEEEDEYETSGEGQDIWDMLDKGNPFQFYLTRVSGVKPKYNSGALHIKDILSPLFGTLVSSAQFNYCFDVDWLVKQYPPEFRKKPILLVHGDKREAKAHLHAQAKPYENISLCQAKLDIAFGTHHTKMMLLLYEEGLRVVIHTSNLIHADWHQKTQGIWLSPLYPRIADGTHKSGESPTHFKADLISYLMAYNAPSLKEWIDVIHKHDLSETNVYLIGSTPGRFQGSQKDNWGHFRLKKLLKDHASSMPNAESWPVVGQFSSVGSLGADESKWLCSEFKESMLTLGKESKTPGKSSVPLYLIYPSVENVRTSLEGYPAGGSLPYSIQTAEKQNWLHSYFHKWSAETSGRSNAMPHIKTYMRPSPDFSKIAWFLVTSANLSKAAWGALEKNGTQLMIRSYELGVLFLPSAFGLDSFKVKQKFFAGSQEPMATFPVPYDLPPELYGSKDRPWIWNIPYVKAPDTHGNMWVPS
# In short: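 Loss of AlphaScreen signal reports Tdp1 cleavage of a dual-labelled DNA substrate. Conditions: 1 nM E. coli-derived enzyme, 15 nM substrate, 15 min compound preincubation, 5 min reaction, 10 min bead incubation, all at room temperature.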
# [11] = target: ATP-dependent 6-phosphofructokinase (Trypanosoma brucei brucei) (UniProt O15648); experiment: qHTS Assay to Find Inhibitors of T. brucei phosphofructokinase: hit validation (AID 492961);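 further: luminescence reports ADP formed as PFK phosphorylates fructose-6-phosphate with ATP; series mostly up to about 51 µM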
# Chain of ATP-dependent 6-phosphofructokinase (Trypanosoma brucei brucei) (O15648 whole entry, looked up): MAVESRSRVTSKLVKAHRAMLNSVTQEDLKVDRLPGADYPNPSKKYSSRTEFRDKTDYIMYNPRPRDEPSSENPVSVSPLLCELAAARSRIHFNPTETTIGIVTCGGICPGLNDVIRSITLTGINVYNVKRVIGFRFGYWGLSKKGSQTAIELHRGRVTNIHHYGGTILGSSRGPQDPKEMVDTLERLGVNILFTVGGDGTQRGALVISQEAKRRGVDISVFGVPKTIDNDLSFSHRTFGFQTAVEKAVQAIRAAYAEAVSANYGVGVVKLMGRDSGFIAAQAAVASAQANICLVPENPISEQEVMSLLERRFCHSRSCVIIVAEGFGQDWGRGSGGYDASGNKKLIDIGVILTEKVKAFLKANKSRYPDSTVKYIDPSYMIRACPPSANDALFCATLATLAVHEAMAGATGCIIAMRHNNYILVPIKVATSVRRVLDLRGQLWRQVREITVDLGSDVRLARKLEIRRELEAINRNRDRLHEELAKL
# In short: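 Measures ADP output of PFK (1.25 nM) at 0.1 mM ATP, 0.5 mM F6P, pH 8.0 TEA buffer with 5 mM MgCl2. No-enzyme wells define full inhibition; uninhibited enzyme wells define zero.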
structure (smiles),measurement,setting,value
Oc1ccc(/C=C/c2cc(O)cc(O)c2)cc1,outcome,[1],inactive
same,outcome,[2],inactive
same,outcome,[3],inactive
same,outcome,[4],inactive
same,Potency,[5],2.91 µM (active)
same,outcome,[6],inactive
same,viability change,[6],-6.91%
same,outcome,[7],inactive
same,outcome,[8],inactive
same,outcome,[9],inactive
Cn1nnnc1SCC1=C(C(=O)O)N2C(=O)[C@@H](NC(=O)[C@H](O)c3ccccc3)[C@H]2SC1,Potency,[10],3.98 µM (active)
C=Cc1ccc(S(=O)(=O)O)cc1,Potency,[10],12.6 µM (active)
CNC(=O)[C@H](Cc1c[nH]c2ccccc12)NC(=O)[C@@H](CC(=O)NO)CC(C)C,Potency,[11],inactive
CCN(CC)C(=S)S,Potency,[11],inactive
CCCCCCCCCCCCCCCCCCCCCC(=O)Nc1ccn([C@@H]2O[C@H](CO)[C@@H](O)[C@@H]2O)c(=O)n1,Potency,[11],inactive
OCCOCCOCCO,Potency,[11],inactive
O=C(CCCN1CCC(C(=O)c2ccc(F)cc2)CC1)c1ccc(F)cc1,Potency,[11],inactive
CN1C(=O)C[C@@H](C(=O)N[C@@H](Cc2cnc[nH]2)C(=O)N2CCC[C@H]2C(N)=O)NC1=O,Potency,[11],inactive
O=C1CCC(c2ccccc2)(C2CCN(Cc3ccccc3)CC2)C(=O)N1 (configuration not stated),Potency,[11],inactive
CC(=O)N=c1sc(S(N)(=O)=O)nn1C,Potency,[11],inactive
C=CCN1CCCC1CNC(=O)c1cc(S(N)(=O)=O)cc(OC)c1OC (configuration not stated),Potency,[11],inactive
CO/N=C(\C(=O)N[C@@H]1C(=O)N2C(C(=O)[O-])=C(C[n+]3cccc4c3CCC4)CS[C@H]12)c1csc(N)n1,Potency,[11],inactive
CN=C1C=CC(=C(c2ccc(N(C)C)cc2)c2ccc(N(C)C)cc2)C=C1,Potency,[11],inactive
Cc1ccc(S(=O)(=O)NCl)cc1,Potency,[11],inactive
CC(=O)N[C@@H]1C(O[C@H]2O[C@H](C(=O)O)C(O)[C@H](O)[C@H]2O)[C@H](O)[C@@H](CO)O[C@H]1O[C@@H]1C(C(=O)O)O[C@@H](O[C@H]2[C@H](O)[C@@H](CO)OC(O)[C@@H]2NC(C)=O)[C@H](O)[C@H]1O (some centres not stated),Potency,[11],inactive
CC1CC(O)CC(C)(C)C1 (configuration not stated),Potency,[11],inactive
N=C(N)c1ccc(/C=C/c2ccc(C(=N)N)cc2O)cc1,Potency,[11],inactive
C=CCOc1ccc(CC(=O)O)cc1Cl,Potency,[11],inactive
CCc1ccc(S(=O)(=O)O)cc1,Potency,[11],inactive
CS(=O)(=O)OCC(O)C(O)COS(C)(=O)=O (configuration not stated),Potency,[11],inactive
O=C(O)[C@H]1CN(C/C=C/P(=O)(O)O)CCN1,Potency,[11],inactive
C=CC[N+]1([C@H]2C[C@H]3[C@@H]4CC[C@H]5C[C@H](O)[C@@H](N6CCOCC6)C[C@]5(C)[C@H]4CC[C@]3(C)[C@H]2OC(C)=O)CCCC1,Potency,[11],inactive
O=C(O)CCC(=O)c1ccc(-c2ccccc2)cc1,Potency,[11],inactive
CN(C)C(=O)CCSC(SCCC(=O)O)c1cccc(/C=C/c2ccc3ccc(Cl)cc3n2)c1 (configuration not stated),Potency,[11],inactive
C[C@H](O)CN(C)C,Potency,[11],inactive
ClC(Cl)Cl,Potency,[11],inactive
CCCCC[C@H](O)/C=C/[C@H]1[C@H](O)CC(=O)[C@@H]1C/C=C\CCCC(=O)O,Potency,[11],inactive
C[Si](C)(C)O[Si](C)(C)C,Potency,[11],inactive
OC/C=C/c1ccccc1,Potency,[11],inactive
c1ccc2ccccc2c1,Potency,[11],inactive
COc1ccc2c(c1)OC(C)(C)C(c1ccccc1)C2c1ccc(OCCN2CCCC2)cc1 (configuration not stated),Potency,[11],inactive
C=CC(=O)O,Potency,[11],inactive
NCCO/C=C/[C@H](N)C(=O)O,Potency,[11],inactive
CCC(C)[C@@H](N)C(=O)O (some centres not stated),Potency,[11],inactive
CC(C)[C@@H](N)C(=O)O,Potency,[11],inactive
CCN(CC)CCOc1ccc2nc(N(C)C)sc2c1,Potency,[11],inactive
C=C(C)C1CC=C(C)CC1 (configuration not stated),Potency,[11],inactive
CN[C@@H]1[C@H](O[C@H]2[C@H](O[C@H]3[C@H](O)[C@@H](O)[C@H](N=C(N)N)[C@@H](O)[C@@H]3N=C(N)N)O[C@@H](C)[C@]2(O)C=O)O[C@@H](CO)[C@H](O)[C@H]1O,Potency,[11],inactive
OC[C@H]1O[C@@](CO)(O[C@H]2O[C@H](CO)[C@@H](O)[C@H](O)[C@H]2O)[C@@H](O)[C@@H]1O,Potency,[11],inactive
CCN(CC)CCCC(C)Nc1cc(/C=C/c2ccccc2Cl)nc2cc(Cl)ccc12 (configuration not stated),Potency,[11],inactive
Oc1ccc(Cl)c2c1CCC2,Potency,[11],inactive
O=P(O)(O)OP(=O)(O)O,Potency,[11],inactive
CC1CC(OC(=O)C(O)c2ccccc2)CC(C)(C)C1 (configuration not stated),Potency,[11],inactive
O=C(O)[C@H]1C(=CCO)O[C@H]2CC(=O)N12,Potency,[11],inactive
Oc1cc(O)cc(O)c1,Potency,[11],inactive
Cc1ncc(COP(=O)(O)O)c(CN)c1O,Potency,[11],inactive
CCCc1nc(C(C)(C)O)c(C(=O)OCc2oc(=O)oc2C)n1Cc1ccc(-c2ccccc2-c2nn[nH]n2)cc1,Potency,[11],inactive
CN(C)CCCSc1ccccc1NC(=O)/C=C/c1ccccc1,Potency,[11],inactive
COc1ccc2nc(NC(=O)Nc3ccccc3)sc2c1,Potency,[11],inactive
CC(O)CN(C)C (configuration not stated),Potency,[11],inactive
CC(CC=O)CCCC(C)(C)O (configuration not stated),Potency,[11],inactive
O=C(Nc1ccc(O)cc1)c1ccccc1O,Potency,[11],inactive
